Source: PubChem BioAssay (Johns Hopkins Ion Channel Center)
In the library only some 1.6% were active in any assay of this set; here they are far more common.
KCNQ2 pot: KCNQ2 (rat) channel potentiation. O88943. B-score at 10 µM. CHO-K1 KCNQ2, FluxOR thallium flux fluorescence; stronger effect = higher value. AID 2239. 0.54% of 310,000 active;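 active = fluorescence ratio B-score at least 3 SD of library B-scores, with initial fluorescence B-score within 3 of them, cut at about 5.3 in these data; same plate scores as AID 2156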;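 note: B-score of peak minus minimum over baseline fluorescence ratio after K+ and Tl+ stimulus; positive B-score means potentiation of KCNQ2 with more thallium influx and brighter signal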
KCNQ2 block: KCNQ2 (rat) channel inhibition; O88943; CHO-K1 KCNQ2, FluxOR thallium flux, 20 min; stronger effect = lower value; B-score at 10 µM; 1.1% of 310,000 active; AID 2156;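 active = fluorescence ratio B-score at most minus 3 library SDs, with starting brightness B-score within 2 library SDs, cut at about -5.5 in these data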
Kir21 confirm: confirmation of mouse Kir2.1 potassium channel inhibitors | shares compounds with KCNQ2 pot | 41% of 2,300 active | Kir2.1-expressing cells, FluxOR thallium flux fluorescence; stronger effect = lower value | Tl flux remaining, % of negative control (stronger effect = lower value), % at 10 µM | AID 2032;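 active = Primary-screen hit whose thallium flux fell at least 3 control SD below untreated wells in both duplicates, with normal baseline fluorescence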
HEK293 ctr: parental HEK293 activity in Kir2.1 inhibitor counter-screen; shares compounds with KCNQ2 pot; parental HEK293 cells, FluxOR thallium flux fluorescence; 0% = unstimulated blank wells; FluxOR signal as % of negative control (100 = no effect), % at 10 µM; 19% of 2,300 active; AID 2105;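 active = dye signal at least 3 control SD above or below untreated wells in both duplicates, raw fluorescence within 3, either direction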;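 note: percent is based on the flux ratio of peak minus minimum fluorescence over baseline F0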
CHO-K1 Tl ctr: parental CHO-K1 activity in KCNQ2 potentiator counter-screen; AID 2282; shares compounds with KCNQ2 pot; 43% of 1,200 active; parental CHO-K1 cells, FluxOR thallium flux fluorescence; zero = vehicle mean+3SD, 100% = vehicle-minus-blank window; activity increase over 3SD of controls, % at 10 µM;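 active = signal rise of at least 3 SD above the untreated control mean, in both duplicate wells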;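 note: counter screen of KCNQ2 potentiator hits so any rise reflects channel-independent effects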
KCNQ1 sel pot: selectivity of KCNQ2 potentiators: effect on human KCNQ1; shares compounds with KCNQ2 pot; CHO KCNQ1 stable, FluxOR thallium flux fluorescence; beyond 3SD, as % of vehicle-control signal; activation over 3SD threshold, % at 10 µM; 28% of 1,200 active; AID 2283;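 active = fluorescence ratio rise of at least 3 SD of vehicle wells above their mean, in both replicate wells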
KCNQ2 pot confirm: rat KCNQ2 channel potentiator confirmation | AID 2287 | CHO-KCNQ2 cells, FluxOR thallium flux fluorescence | 68% of 1,200 active | shares compounds with KCNQ2 pot | potentiation, less the hit threshold, % at 10 µM;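 active = fluorescence ratio rising 3 SD or more over the vehicle control mean in both replicates, plus primary screen hit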;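 note: peak minus minimum thallium fluorescence divided by baseline after K/Tl stimulus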
Kir21 spec: tests whether KCNQ2 potentiators also affect mouse Kir2.1; shares compounds with KCNQ2 pot; HEK293 Kir2.1, FluxOR thallium flux fluorescence; activity over 3SD threshold, % at 10 µM; 2% of 1,200 active; AID 2345;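 active = fluorescence ratio rise of at least 3 SD above the vehicle-control mean, seen in both replicates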
KCNQ2 W236L pot: rat KCNQ2 W236L mutant potentiation by KCNQ2 potentiators. shares compounds with KCNQ2 pot. CHO KCNQ2-W236L, automated patch clamp current. current increase over 3SD of negative controls (%), stronger effect = higher value, % at 25 µM. 10% of 940 active. AID 2558;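 active = current increase at least 3 SD of the untreated controls above them in both duplicate recordings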
Numbers stand for hits.

Results for Cc1nn2c(COc3ccc(NC(=O)c4ccccc4)cc3)nnc2c2ccccc12 ?
KCNQ2 pot: inactive; KCNQ2 block: inactive

What do the screens show for `CCCC(=O)Nc1ccc(NCc2ccc(C)s2)cc1`?
KCNQ2 pot: 22; KCNQ2 block: inactive; Kir21 confirm: inactive; HEK293 ctr: inactive; CHO-K1 Tl ctr: inactive; KCNQ1 sel pot: inactive; KCNQ2 pot confirm: 85; Kir21 spec: inactive; KCNQ2 W236L pot: inactive

How did CCOCCCNC(C(=O)Nc1ccc(OC)c(Cl)c1)c1ccccc1 (configuration not stated) do in these assays?
KCNQ2 block: inactive

Results for CCn1c(=O)c(C(=O)NCc2ccc(OC)cc2)c(O)c2ccccc21 ?
KCNQ2 block: inactive

What do the screens show for `Oc1ccccc1CN1CCC(C(O)(c2ccccc2)c2ccccc2)CC1`?
KCNQ2 block: inactive

Results for Cn1c(COc2ccccc2)nnc1SCC(=O)Nc1ccc(N2CCOCC2)c(Cl)c1 ?
KCNQ2 pot: inactive; KCNQ2 block: inactive

How did Cc1cc(Br)ccc1OCC(=O)NNC(=O)C(=O)Nc1ccccc1 do in these assays?
KCNQ2 pot: 11.3; KCNQ2 block: inactive; Kir21 confirm: inactive; HEK293 ctr: 227.5%; CHO-K1 Tl ctr: 69.9; KCNQ1 sel pot: inactive; KCNQ2 pot confirm: 36.2; Kir21 spec: inactive; KCNQ2 W236L pot: inactive

Results for COc1ccc(N(CC(=O)N2CCN(C)CC2)S(C)(=O)=O)cc1OC ?
KCNQ2 block: inactive

Results for COc1ccccc1NC(=O)C(C)OC(=O)Cc1n[nH]c(=O)c2ccccc12 (configuration not stated) ?
KCNQ2 pot: inactive; KCNQ2 block: inactive

Results for CC1=CCC[C@@H]2[C@@](C)(CC/C(C)=C/C(=O)O)[C@H](C)CC[C@@]12C ?
KCNQ2 pot: 15; KCNQ2 block: inactive; Kir21 confirm: inactive; HEK293 ctr: 136%; CHO-K1 Tl ctr: 68; KCNQ1 sel pot: 35; KCNQ2 pot confirm: 7.9; Kir21 spec: inactive; KCNQ2 W236L pot: inactive

Results for COc1ccc(NC(=O)CN2C(=O)NC3(CCCC3)C2=O)cc1 ?
KCNQ2 block: inactive

What do the screens show for `CCOc1ccc(N=C2NC(=O)S/C2=C\c2ccc(N(C)C)cc2)cc1`?
KCNQ2 pot: inactive; KCNQ2 block: inactive

What do the screens show for `CCC(=O)N(CC)c1nc(-c2ccc(OC)cc2)cs1`?
KCNQ2 pot: inactive; KCNQ2 block: inactive; Kir21 confirm: inactive; HEK293 ctr: inactive

Results for O=C(CCS(=O)(=O)c1ccccc1Cl)NCc1ccc(F)cc1 ?
KCNQ2 block: inactive

Results for CCOc1ccc(NC(=S)N/N=C(\C)Cc2ccc(OC)cc2)cc1 ?
KCNQ2 pot: inactive; KCNQ2 block: inactive

Results for CSC(=S)N/N=C/c1ccccc1 ?
KCNQ2 pot: 9.34; KCNQ2 block: inactive; Kir21 confirm: inactive; HEK293 ctr: 218.5%; CHO-K1 Tl ctr: inactive; KCNQ1 sel pot: 9.4; KCNQ2 pot confirm: 7.4; Kir21 spec: inactive; KCNQ2 W236L pot: inactive

What do the screens show for `CCOC(=O)c1c(CSC(=N)N)n(-c2ccc(C)cc2)c2cc(Br)c(OC(C)=O)cc12`?
KCNQ2 block: inactive; Kir21 confirm: 58%; HEK293 ctr: inactive

Results for OCC1(CCOc2ccccc2)CCN(Cc2cccn2-c2ncccn2)CC1 ?
KCNQ2 block: inactive

Results for COc1ccccc1NC(=O)COC(=O)/C=C/c1ccccc1[N+](=O)[O-] ?
KCNQ2 pot: inactive; KCNQ2 block: inactive

What do the screens show for `O=C(NNC(=O)C1CC1)c1cc(Cl)nc2ccccc12`?
KCNQ2 block: inactive
